# In PubChem BioAssay (NCATS):
# Results filed as inconclusive are left out. Unmarked numbers belong to inactive results. Calls of active or inactive are those of the source. Calls come from the whole dose curve; as a rule, active = well fitted inhibition curve with a large enough effect; inconclusive = small, poorly fitted or top-dose-only effect; inactive = no such curve, though single readings can be large or run the other way.
# Assay: Confirmatory screen NINDS Rhodamine qHTS for Zika virus inhibitors (AID 1347161); note: nearly all actives have a fitted effect of over 60% in size
# Conditions: purified enzyme assay, Rhodamine110 substrate fluorescence, 15 min; series mostly up to 114 µM; activity change, negative = inhibition: at the top concentration
# Text: Avindra Nath, Ph.D., National Institute of Neurological Disorders and Stroke (NINDS), Bethesda, MD
# Radhakrishnan Padmanabhan, Ph.D., Georgetown University (GU), Washington D.C.
# Zika Virus causes congenital defects, including microcephaly and is associated with Guillain-Barre syndrome, eningoencephalitis and myelitis in infected adult. […] Using a target-based approach, we hope to establish a screening paradigm to uncover novel, cell-active NS2B-NS3 protease (Zika Virus) specific inhibitors from NCATS' collection of small molecules using qHTS.
# Four assay panel was created to identify potential Zika Virus inhibitors. Namely, (1) GU unlinked NS2B-NS3 AMC tagged protease qHTS, (2) GU unlinked NS2B-NS3 Rhodamine tagged protease qHTS, (3) NINDS linked NS2B-NS3 AMC tagged protease qHTS, (4) NINDS linked NS2B-NS3 Rhodamine tagged protease qHTS. Active compounds were re-acquired and re-screened to confirm inhibition. Inhibitors were further screened against various confirmatory and counterscreens in dose response format.
# Early Translation Branch (ETB)
# National Center for Advancing Translational Sciences (NCATS), Rockville, MD
# National Institute of Health (NIH), Bethesda, Maryland
# For the linked assay, Nath lab (NINDS) provided the purified linked NS2B-NS3 protease which is consists of hydrophilic domain of NS2B linked to the NS3 protease domain by a flexible (-[…]-) linker. Control compound aprotinin is obtained from Thermo Scientific (#78432; Waltham, Massachusetts). Rhodamine110 substrate ([N-Cbz]-Nle-Lys-Arg-Arg-Rhod110-Arg-Arg-Lys-Nle-[N-Cbz]) was purchased from either Genscript or Bachem.
# 1536-well Protease (Rhodamine110 Substrate) Assay:
# Briefly, 3 microL of enzyme (25 nM final concentration), in assay buffer (10 mM Tris-HCl pH 8.0 with 0.01% Tween 20) were dispensed into a 1,536-well solid-bottom black plate (Greiner Bio One, Monroe, NC). Twenty-three nL of compounds (final concentration range 7.28 nM to 114 microM) or control Aprotinin (final concentration range 3.47 nM to 114 microM) were transferred via Wako Pin-tool (Wako Automation, Richmond, VA). Samples were incubated (room temperature, protected from light) for 15 minutes followed by a 1 microL Rhodamine110 substrate addition (1.5 microM final concentration). Plates were then immediately read on a ViewLux High-throughput CCD imager (PerkinElmer, Waltham, MA) equipped with FITC fluorescence optics (480(20) nm excitation, 540(25) nm emission), then incubated (room temperature, protected from light) for 15 minutes (~15% conversion). The change in fluorescence intensity over the 15-minute reaction period was normalized against no-inhibitor and no-enzyme controls and the resulting percent inhibition data were fitted to a 4-parameter Hill equation. Aprotinin was used as intraplate control.
# Potency is the fitted concentration of half-maximal effect.
Structure (SMILES),Potency,"activity change, negative = inhibition [%]"
CCCCCCc1cc2cc(-c3nnc(-c4cccc(Cl)c4)o3)c(=O)oc2cc1O,3.55 µM (active),
CO[C@H]1C[C@@H](O[C@@H]2/C(C)=C/C[C@@H]3C[C@@H](C[C@]4(CC[C@H](C)[C@@H](C5CCCCC5)O4)O3)OC(=O)[C@@H]3C=C(C)/C(=N/O)[C@H]4OC/C(=C\C=C\[C@@H]2C)[C@]43O)O[C@@H](C)[C@H]1O,22 µM (active),
Clc1nc2n[nH]nc2nc1Cl,5.62 µM (active),
CC1(COc2ccc(C[C@H]3SC(=O)NC3=O)cc2)CCCCC1,4.4 µM (active),
O=C1OCC2=C1C(c1cccc(Cl)c1)CC(=O)N2c1ccc(C(F)(F)F)cc1 (stereo not given),,4.51
O=C(O)c1ccc(C2Nc3ccccc3-c3nnc(SCc4ccc(Cl)cc4)nc3O2)cc1 (stereo not given),15.8 µM (active),
O=C(COc1ccccc1)Nc1ccc(C(=O)OCc2cc(=O)n3nc(C4CC4)sc3n2)cc1,,-19.3
COC(=O)c1c(NC(=O)c2cc3nc(-c4ccc(Br)cc4)cc(C(F)(F)F)n3n2)sc2c1CCCC2,,1.03
O=C(NCc1ccc(Oc2ccccc2)cc1)c1nc(-c2cc(Br)c(O)c(Br)c2)no1,2.21 µM (active),
COCCOC(=O)c1c(C)n(S(=O)(=O)c2ccc(C)cc2)c2ccc(NS(=O)(=O)c3ccc(C)cc3)cc12,,117
CCOC(=O)c1ccc(CN(Cc2ccc(F)cc2)S(=O)(=O)c2cc(C(=O)Nc3cccc(C(F)(F)F)c3)ccc2F)cc1,,-5.39
O=C(Nc1c(C(=O)O)oc2ccccc12)c1ccc(C(F)(F)F)cc1,25.1 µM (active),
O=C(Nc1ccccc1C(=O)OCc1cc(=O)n2nc(C3CC3)sc2n1)c1cccc(F)c1,,9.37
COc1ccc(S(=O)(=O)c2c(Nc3cccc(Cl)c3)sc(C(=O)c3ccccc3)c2N)cc1,,-13
COC(=O)c1ccccc1NC(=O)CSc1nc(-c2ccccc2)cc(C(F)(F)F)n1,,-9.07
CC1(C(=O)O)NCCc2cc(O)c(O)cc21 (stereo not given),27.8 µM (active),
CCOC(=O)c1ccc(CN(Cc2ccc(F)cc2)S(=O)(=O)c2ccc(F)c(C(=O)Nc3ccccc3C(F)(F)F)c2)cc1,,0
Clc1ccc(-c2nn3c(COc4cc(Cl)c(OCc5nnc6sc(-c7ccc(Cl)cc7)nn56)cc4Cl)nnc3s2)cc1,6.31 µM (active),
CCCCc1nn(-c2ccccc2C(F)(F)F)c(=O)n1Cc1ccc(-c2ccccc2S(=O)(=O)NC(=O)c2sccc2C)cc1,4.41 µM (active),
Cc1ccc2nc(-c3ccc(N=Nc4cc(S(=O)(=O)O)c5ccccc5c4O)cc3)sc2c1S(=O)(=O)O,2.82 µM (active),

Structure (SMILES),Potency,"activity change, negative = inhibition [%]"
COC(=O)c1ccc([C@H]2Nc3ccc(S(=O)(=O)Nc4ccc(C)cc4)cc3[C@H]3C=CC[C@H]32)cc1,17.8 µM (active),
CC(C)c1ccc(NC(=O)c2ccc3oc(=O)c(S(=O)(=O)c4ccc(F)cc4)cc3c2)cc1,56.2 µM (active),
Cc1c(C2(c3cc(C(C)C)c(O)c(Br)c3C)OS(=O)(=O)c3ccccc32)cc(C(C)C)c(O)c1Br,5.62 µM (active),
O=C(OCc1cccc(C(F)(F)F)c1)c1ccc(-c2nnn(Cc3ccc(F)cc3)n2)cc1,,3.24
COc1cc(C2Nc3ccccc3-c3nnc(SCc4ccc(Cl)cc4)nc3O2)ccc1OCC(=O)O (stereo not given),25.1 µM (active),
O=C(O)c1ccc(NS(=O)(=O)c2ccc(Cl)c(C(=O)Nc3ccccc3)c2)cc1,,-10.4
Clc1cc(OCc2nnc3sc(Cc4ccccc4)nn23)c(Cl)cc1OCc1nnc2sc(Cc3ccccc3)nn12,3.55 µM (active),
Clc1ccc(-c2nn3c(COc4cccc(OCc5nnc6sc(-c7ccc(Cl)cc7)nn56)c4)nnc3s2)cc1,20 µM (active),
COc1ccc(-c2cc(=O)c3c(O)cc(O)c(-c4cc(-c5cc(=O)c6c(O)cc(O)cc6o5)ccc4OC)c3o2)cc1,25.1 µM (active),
O=C(CSc1nnc(-c2cccc([S+](=O)([O-])NC3CCCC3)c2)n1-c1ccc(F)cc1)Nc1ccc(C(=O)O)cc1,,2.53
Cc1cc(S(=O)(=O)Nc2ccc(C(=O)O)cc2)c(C)c(S(=O)(=O)c2ccc(Cl)cc2)c1,44.7 µM (active),
O=C(OCC#CCSc1nnc(-c2cccc3ccccc23)o1)c1ccc(C(F)(F)F)cc1,,-4.35
O=C(COc1ccccc1F)Nc1ccccc1C(=O)OCc1cc(=O)n2nc(C3CC3)sc2n1,,-20
O=c1oc2ccc3ccccc3c2cc1-c1nnc(Nc2cc(C(F)(F)F)ccc2Cl)s1,,4.01
CCOc1ccc(C(=O)Nc2ccccc2C(=O)OCc2cc(=O)n3nc(C4CC4)sc3n2)cc1,,9.33
Cc1ccc(NC(=O)CSc2ncccc2C(=O)Oc2ccccc2Cl)cc1Cl,,15.2
COc1ccc(NS(=O)(=O)c2ccc3c(c2)[C@H]2C=CC[C@H]2[C@@H](c2ccc(C(=O)O)cc2)N3)cc1,3.16 µM (active),
COC(=O)C1=C(c2ccccc2)c2ccccc2S(=O)(=O)N1CC(=O)Nc1ccccc1C(F)(F)F,,-4.93
O=C(Nc1ccc(C(=O)OCc2cc(=O)n3nc(C4CC4)sc3n2)cc1)c1cccc(F)c1,,-16.5
O=C(OCC#CCSc1nnc(-c2cccc3ccccc23)o1)c1ccc(SC(F)(F)F)cc1,,-5.47
